PubChem BioAssay AID1942 (Johns Hopkins Ion Channel Center, 2009)
In all, about 2,400 compounds went through this assay and about 580 (24%) were called active. Not all results are given here. A number with no mark means an inactive call.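 How the source made its calls: active means activity change at or above the mean plus 3 SD of buffer wells without dofetilide, per plate; inactive means the rest.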

Each compound was assayed against Potassium voltage-gated channel subfamily KQT member 2 (Rattus norvegicus) (UniProt O88943) (assay: rat KCNQ2 channel activation by compounds alone, confirmation, counter-screen for hERG block protector project, cell-based, CHO, FluxOR thallium flux (AID 1942;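 further: normalized value minus buffer-control mean plus three SD of buffer wells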)). Conditions: CHO-KCNQ2 cells, FluxOR thallium flux fluorescence; at 10 µM; hits give high values.
Potassium voltage-gated channel subfamily KQT member 2 (Rattus norvegicus), sequence (O88943 whole entry, looked up): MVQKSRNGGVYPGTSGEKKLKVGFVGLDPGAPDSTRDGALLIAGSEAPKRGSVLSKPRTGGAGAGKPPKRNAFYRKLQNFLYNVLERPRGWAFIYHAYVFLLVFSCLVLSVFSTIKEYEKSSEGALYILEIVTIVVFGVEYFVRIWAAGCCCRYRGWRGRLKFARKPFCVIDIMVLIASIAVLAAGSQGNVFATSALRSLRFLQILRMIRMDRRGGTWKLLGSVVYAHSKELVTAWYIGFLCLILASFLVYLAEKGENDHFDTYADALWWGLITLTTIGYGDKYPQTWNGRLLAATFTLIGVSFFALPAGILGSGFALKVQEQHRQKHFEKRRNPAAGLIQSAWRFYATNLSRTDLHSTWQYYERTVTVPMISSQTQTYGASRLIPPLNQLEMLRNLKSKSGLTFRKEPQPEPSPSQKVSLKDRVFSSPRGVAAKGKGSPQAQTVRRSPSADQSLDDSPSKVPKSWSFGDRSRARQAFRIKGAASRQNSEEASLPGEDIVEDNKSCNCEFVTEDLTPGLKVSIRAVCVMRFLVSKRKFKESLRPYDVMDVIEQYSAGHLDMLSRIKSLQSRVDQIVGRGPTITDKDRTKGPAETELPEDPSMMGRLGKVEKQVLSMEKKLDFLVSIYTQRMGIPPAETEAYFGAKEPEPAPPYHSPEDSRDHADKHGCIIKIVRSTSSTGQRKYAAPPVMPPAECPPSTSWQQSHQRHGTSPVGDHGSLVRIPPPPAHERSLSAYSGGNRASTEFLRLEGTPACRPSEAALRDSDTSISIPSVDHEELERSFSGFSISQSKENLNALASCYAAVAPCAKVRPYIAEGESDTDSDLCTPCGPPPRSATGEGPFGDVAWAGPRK

SMILES	activity change, less the hit threshold
COc1ccc(NC(=S)NC(=O)c2csnn2)cc1	52.2% (active)
Cc1cc(OCCN2CCCCCC2)ccc1[N+](=O)[O-]	-19.9%
Cc1occc1C(=O)NNC(=S)NC(=O)COc1ccc(Cl)cc1Cl	64.9% (active)
Cc1[nH]c(=O)[nH]c(=O)c1S(=O)(=O)N1CCC(C(=O)NC(C)c2ccccc2)CC1 (stereo not given)	-19.6%
Nc1cc(-c2ccc(Br)cc2)[nH]n1	-23.7%
Cc1cccc(-n2cc(-c3ccccc3)[nH]c2=S)c1	-16.2%
COc1ccc(CCN2C(=O)CSC2=S)cc1OC	-24%
O=C(CSc1ccccc1)N1CCN(S(=O)(=O)c2cccs2)CC1	-6.8%
COc1ccc(NC(=O)c2ccc(NC3=NC4CS(=O)(=O)CC4S3)cc2)cc1 (stereo not given)	-19.9%
COc1ccc(NS(=O)(=O)c2ccc3ccccc3c2)c2ncccc12	-12.6%
O=C(Nc1ccccc1C(=O)O)c1ccc(NC(=O)C2CC2)cc1	-20.5%
CNC(=O)c1ccc(NC(=O)CN2c3cccc4cccc(c34)S2(=O)=O)cc1	-18.1%
O=C(CSc1cccc2cccnc12)N/N=C/c1cccnc1	-18.6%
Cc1nn(CCC(=O)NNC(=S)Nc2ccc(F)cc2)c(C)c1[N+](=O)[O-]	-18.9%
Cc1cccc(/C=C2/S/C(=N/N=C3\CC4CCC3(C)C4(C)C)NC2=O)c1 (stereo not given)	-10.5%
CCN(CC)S(=O)(=O)c1cc(OC)ccc1N=Nc1ccc(O)c2ncccc12	44.8% (active)
C=CCNC(=O)COc1ccc(Oc2ccccc2)cc1	-6.4%
CCOc1ccc(C(=O)Nc2ccccc2C(=O)O)cc1	-4%
Brc1ccc(Nc2nc(-c3cccnc3)cs2)cc1	-11.1%
Cc1ccc(C)c(N2CCN(S(=O)(=O)c3ccc(-c4ccc(=O)[nH]n4)o3)CC2)c1	-14.6%
O=c1c(-c2ccccc2)nc(-c2ccccc2)cn1O	65.1% (active)
CC(C)(C)Cc1nnc(NC(=O)c2ccco2)s1	-19.2%
Cc1cc(=O)[nH]c(N/N=C2/CCCC/C2=C\c2ccccc2)n1	-11.4%
Cc1nn(CCC#N)c2nc(-c3ccccc3)cc(C(F)(F)F)c12	-22.2%
O=C1C=C(NCCN2CCOCC2)C(=O)c2cnccc21	-10.1%

SMILES	activity change, less the hit threshold
COc1ccc(-c2nc(=S)c3c([nH]2)Oc2ccc(C)cc2C3)cc1O	-18.3%
COc1ccc(C(=O)CC(=O)C(=O)Nc2ccccc2)cc1	3.1% (active)
Cc1cccc(NC(=S)NC(=O)c2ccc(Br)o2)c1	46.1% (active)
O=C(Cn1c(=O)oc2ccccc21)Nc1ccc(F)c(F)c1	-17.1%
Cc1cccc(C)c1NC(=S)NC(=O)c1ccc(Br)o1	66.5% (active)
CCOc1cc(Br)c(C(=O)O)cc1OC	-13.8%
COc1ccc(C(=O)NNC(=O)C(=O)Nc2ccc(C)cc2)cc1	22.4% (active)
CSc1nc(C)c(Cc2ccccc2)c(=O)[nH]1	-18.7%
CCn1c(O)c(N=NC(=S)NCC2CCCO2)c2ccccc21 (stereo not given)	-9.1%
CCCCOC(=O)Nc1nnc(C(C)C)s1	-15.9%
Cc1ccc(C(C)NC(=O)c2cccs2)cc1C (stereo not given)	4% (active)
O=C1CN(S(=O)(=O)c2ccccc2)CC(=O)N1CCc1ccccc1	-18.7%
Cc1ccccc1NC1=C/C(=N\S(=O)(=O)c2ccc(C(=O)O)cc2)c2ccccc2C1=O	10% (active)
Cc1cccc(/N=C/c2sc3ccccc3c2O)n1	-11.6%
CCOC(=O)C(=CNc1cc(C)nn1C(C)(C)C)C(=O)OCC	-8.9%
CC1=CN2C(=N)/C(=C/c3ccc(Sc4ccc(Cl)cc4)o3)C(=O)N=C2S1	-17.8%
COc1ccc(OC)c(NC(=O)C(=O)NNC(=O)c2cccs2)c1	-6.1%
CSC1=C(C#N)C(CC(C)C)C2=C(CCCC2=O)N1 (stereo not given)	-12.3%
Cc1ccc(NC(=O)c2ccc(NC3=NC4CS(=O)(=O)CC4S3)cc2)cc1 (stereo not given)	-20.8%
Fc1cccc2sc(Nc3nnc(-c4ccco4)o3)nc12	25.3% (active)
CCN1C(=O)c2cccc3c(S(=O)(=O)NCC4CCCO4)ccc1c23 (stereo not given)	-21.6%
Cn1c(=O)c2c(nc(Cl)n2CC(=O)N2CCCCC2)n(C)c1=O	-22.7%
Cc1ccc(S(=O)(=O)N2CCOCC2)cc1NC(=O)COC(=O)c1cccnc1Cl	-22.8%
O=c1[nH]c(C(Cl)(Cl)Cl)nc2ccc3ccccc3c12	15.1% (active)
Cc1ccc(OC(=O)c2ccc(Br)o2)cc1	46.8% (active)
